# Source: PubChem BioAssay (EPA / NIEHS)
# Records with an inconclusive call do not appear. Active and inactive are the calls of the source. Rule for the calls: active = hit-call score of the fitted dose curve at least 0.9, where 1 is the maximum; inconclusive = response in the unintended direction; inactive = score below 0.9.
# Target: human Vitamin D Receptor (VDR), VDR (gene 7421) (UniProt P11473)
# Test: ATG_VDR_TRANS: Attagene TRANS-FACTORIAL HepG2 Assay for human Vitamin D Receptor (VDR) (AID 2283022)
# How it was run: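 RT-PCR/capillary electrophoresis read-out of reporter mRNA induction in transiently transfected HepG2; 24 h dosing; chimeric NR-Gal4 (TRANS format); gain-of-signal fit against DMSO baseline.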
# Sequence of human Vitamin D Receptor (VDR), VDR (gene 7421) (P11473 whole entry, looked up): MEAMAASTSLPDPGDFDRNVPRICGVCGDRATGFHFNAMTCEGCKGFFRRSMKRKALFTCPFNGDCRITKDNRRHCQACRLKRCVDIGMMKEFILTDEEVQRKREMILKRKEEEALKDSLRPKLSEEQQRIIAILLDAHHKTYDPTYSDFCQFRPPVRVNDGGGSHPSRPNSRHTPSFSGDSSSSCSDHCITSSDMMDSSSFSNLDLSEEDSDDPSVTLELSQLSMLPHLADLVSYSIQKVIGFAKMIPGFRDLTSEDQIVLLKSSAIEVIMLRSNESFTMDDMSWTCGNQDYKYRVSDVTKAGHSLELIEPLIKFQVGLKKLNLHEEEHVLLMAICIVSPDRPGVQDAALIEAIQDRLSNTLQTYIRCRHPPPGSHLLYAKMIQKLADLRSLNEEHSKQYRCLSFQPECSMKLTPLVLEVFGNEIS
row,SMILES,outcome
1,CCCCOC(=O)[C@H](C)O,inactive
2,CCN=c1cc2oc3cc(NCC)c(C)cc3c(-c3ccccc3C(=O)OCC)c-2cc1C,inactive
